69 compounds from ChEMBL document CHEMBL4513216, “Probing the Open Global Health Chemical Diversity Library for Multistage-Active Starting Points for Next-Generation Antimalarials” (ACS Infect Dis, 2020) can be followed below.

The structures appear in SMILES notation. Screen size: about 65,000 compounds; about 2,100 (3.2%) showed an effect of 50% or more. The median lay at about -52%. Shown is part of a subset that was picked to be rich in strong results.

The subject of the assay is Plasmodium falciparum. As to the kind of experiment: Screen against P. falciparum Asexual Blood Stage (ABS), at 5uM. It is filed as functional, Dd2. The note with it: tested at 5 uM.
Turning to `O=C1NC2(CCNCC2)CC1c1ccccc1` (centres undefined), the INHIBITION is recorded as -129%.

As to `CC(C)N1CCN(C(=O)Cc2csc(-c3ccco3)n2)CC1`, the INHIBITION is -22.2%.

Consider `c1cnc(Nc2ccc(C3CCCCN3)cn2)cn1` (centres undefined), for which the INHIBITION is 13.6%.

Take `CCn1ccnc1CN1CCCN(C(=O)Cc2ccc(C)s2)CC1`: the INHIBITION was -75.1%.

Regarding `COc1ccc(OC)c(CNCc2ccnc(N3CCCCC3)c2)c1`, the INHIBITION is reported as 75.8%.

For the compound `Cc1ccc(CN2CC[C@@H]3[C@H]2CCC(=O)N3Cc2ccncc2)s1`, the INHIBITION is listed as -6.15%.

Consider `CN1CCN(Cc2ccncc2)Cc2cccnc21`, for which the INHIBITION is listed as -190%.

Consider `Cc1cc(C)c(CNCC(O)c2ccc(F)c(F)c2)c(C)c1` (centres undefined), for which the INHIBITION is 93%.

For the compound `Cc1cccc(CN2CC3C[C@]3(NC(=O)c3ccoc3)C2)n1` (some centres undefined), the INHIBITION is given as -67.9%.

For `Cc1n[nH]c2c1C(c1ccc(Br)cc1)SCC(=O)N2` (centres undefined), the INHIBITION was -33.1%.

In the case of `CN(C[C@@H]1CCC[C@@H]2CN(Cc3cccnc3)C[C@@H]21)C1CC1`, the INHIBITION was 56.5%.

In the case of `COCc1cn(C[C@H]2C[C@@H]3CCN2C[C@@H]3C(=O)N2CCOCC2)nn1`, the INHIBITION is given as -65.4%.

As to `Fc1ccc(CN2CCCC(c3cc4ncccc4[nH]3)C2)cc1` (centres undefined), the INHIBITION is recorded as 82.3%.

Take `c1cnc(NC[C@@H]2CCC[C@@H]3CN(Cc4cccnc4)C[C@@H]32)nc1`: the INHIBITION is 42.2%.

Turning to `COc1cc(N2CCN(CC3CC3)c3nc(C)ccc3C2)ncn1`, the INHIBITION is recorded as -65.6%.

In the case of `Cc1cc(C(=O)N[C@H]2COC[C@@H]2N2CCOCC2)c2ccc(F)cc2n1`, the INHIBITION is recorded as -31.3%.

Take `CN(C)C[C@]12COC[C@H]1CN(Cc1ccccn1)C2`: the INHIBITION is listed as -39.8%.

Consider `COCCN1CCO[C@@H]2CN(S(=O)(=O)c3cccnc3)C[C@@H]2C1`, for which the INHIBITION was -76.3%.

Turning to `Cc1ccc(C(=O)N[C@H]2CN(CCO)C[C@@H]2C2CC2)cc1Cl`, the INHIBITION is given as 52.2%.

As for `CCOC(=O)[C@@H]1[C@@H](c2ccccc2)CN2CCN(S(C)(=O)=O)C[C@H]12`, the INHIBITION is recorded as -73.1%.

For `CC(C)(C)n1cc(C(=O)O)c(-c2ccc(F)cc2F)n1`, the INHIBITION is -86.4%.

As to `Cc1n[nH]c(C)c1CC(=O)N1CCCN(C)C2(CCN(C)CC2)C1`, the INHIBITION is on record as -107%.

With `CN(C)CCN1CCN(CC2CC2)c2ncccc2C1`, the INHIBITION was 10.4%.

Turning to `Cc1ncccc1OCC(=O)N1CCN[C@H]2CS(=O)(=O)C[C@H]21`, the INHIBITION is listed as -151%.

As for `COCCN1C[C@@H]2COC[C@@H](CC(=O)NCc3cccnc3)[C@@H]2C1`, the INHIBITION was -108%.

`Cc1cc(CN2C[C@@H]3CN(C(=O)c4ccco4)CCO[C@@H]3C2)no1`: the INHIBITION was -45%.

For the compound `CC1(C)CN(C(CNC2=NCCN2)c2ccc(Cl)cc2)CCO1` (centres undefined), the INHIBITION was determined as 83%.

In the case of `O=C1[C@H]2CN(Cc3ccoc3)C[C@H]2CN1Cc1cccnc1`, the INHIBITION is on record as -10%.

As for `O=C(O)[C@@H]1CN(CC(=O)N2CCCCC2)C[C@H]1c1ccc(F)cc1`, the INHIBITION was -140%.

For the compound `COc1ccc(CC(=O)N2CCC[C@@H](N)[C@@H]2c2ccccc2F)cc1`, the INHIBITION worked out at 80.9%.

`Fc1cnccc1CN1CCC2(CCN2c2ncccn2)C1` (centres undefined): the INHIBITION is given as -10.7%.

As to `COCCN1CCC12CCN(C(=O)Cc1cccs1)C2` (centres undefined), the INHIBITION is listed as -9.04%.

Take `O=C(CC1[C@H]2CN(Cc3ccncc3)C[C@@H]12)N1CCCC1` (some centres undefined): the INHIBITION is reported as -109%.

With `O=C(C1CCCCC1)N1CCC2(CC1)OCCO2`, the INHIBITION is -149%.

Consider `Cc1cccc(CN2C[C@H]3CCC[C@@]3(COCc3csc(C)n3)C2)n1`, for which the INHIBITION turned out to be 82%.

In the case of `CN(C)C(=O)COC[C@H]1CC[C@@H]2[C@@H](CCN2Cc2ccccn2)O1`, the INHIBITION was -79.4%.

For the compound `Cc1nnc(N2CCCC3(CN(Cc4cccnc4)CCO3)C2)o1` (centres undefined), the INHIBITION was -77.8%.

With `CCN1CC(=O)NCC12CCN(C(=O)c1ccno1)C2` (centres undefined), the INHIBITION was -7.44%.

For the compound `CC(NCc1ccc(OCC(N)=O)cc1)c1ccc2c(c1)CCCC2` (centres undefined), the INHIBITION is 73.4%.

With `O=C1NC2(CCCCC2)c2nnnn2-c2ccc(Br)cc21`, the INHIBITION was -67.2%.

On to `COCCN1C[C@@H]2[C@@H](OC)CCN(C(=O)Cc3ccccc3)[C@@H]2C1`, for which the INHIBITION is recorded as -25%.

Consider `O=S(=O)(C1CC1)N1CCC2(CCCN(Cc3ccccn3)C2)CC1`, for which the INHIBITION is -22.4%.

For the compound `COc1ncccc1CN1C[C@H]2CCN(c3ncccn3)C[C@H]2C1`, the INHIBITION is -39%.

`COC(=O)NCC(=O)NCC(C)(C)c1cccc(Br)c1`: the INHIBITION is 84.6%.

For the compound `O=S(=O)(Cc1ccccc1Cl)NCCCN1CCCC1`, the INHIBITION is listed as 79.2%.

Turning to `COc1cc(C2SCC(=O)Nc3[nH]ncc32)c(OC)c2c1OCO2` (centres undefined), the INHIBITION is on record as -118%.

As for `Cc1cnc(N2CCC3(CC2)CN(Cc2cccs2)CCO3)nc1`, the INHIBITION is reported as -35.2%.

Consider `c1cncc(COCC2CC[C@H]3[C@H]2OCCN3Cc2ccoc2)c1` (some centres undefined), for which the INHIBITION is given as -12.2%.

In the case of `CN(C)c1nccc(N2CCO[C@H]3CN(Cc4ccco4)C[C@H]32)n1`, the INHIBITION came out at -22%.

With `CC(Cc1cccc(F)c1)NCc1cnc(N2CCN(C)CC2)nc1` (centres undefined), the INHIBITION is 67.6%.

Take `CS(=O)(=O)NCc1cncc2c1CCN(CC1CCOC1)C2` (centres undefined): the INHIBITION is listed as -80.3%.

On to `CC(C)N1CCC2(CC1)C(=O)N(c1cccnc1)c1ccc(F)cc12`, for which the INHIBITION was 65.4%.

Take `O=C(N1CCCC1)C1(Cc2ccc(-c3cccs3)cc2)CCNC1` (centres undefined): the INHIBITION stood at 84.5%.

For `CCOC(=O)C1(Cc2ccccc2)CCCN(Cc2nccn2CC)C1` (centres undefined), the INHIBITION came out at 71.1%.

For the compound `CN1CCN(Cc2ccc(F)cc2)Cc2cccnc21`, the INHIBITION is on record as -5.74%.

As for `COc1ccc(CN2CCCC2)cc1Oc1ccc2c(c1)CC(CN)O2` (centres undefined), the INHIBITION was 88.2%.

Take `CC(C)CN1CCNC(=O)C12CCN(C(=O)c1ccccn1)CC2`: the INHIBITION is on record as -97.5%.

Take `CCc1ccc(-c2cc(C(F)(F)F)nc(N3CCC(N)CC3)n2)cc1`: the INHIBITION is given as 82.4%.

As for `O=C(Cc1ccc(F)c(Br)c1)N1CCN(CCO)CC1`, the INHIBITION was determined as -1.34%.

Consider `O=C(C1CC(=O)N(c2ccccc2Br)C1)N1CCC2(CC1)OCCO2` (centres undefined), for which the INHIBITION was -113%.

As to `c1ccc(N2CCCC3(CCN(Cc4cccs4)C3)C2)nc1` (centres undefined), the INHIBITION is given as 73.4%.

With `CC1(C)CC2(CCO1)NC(=O)c1cc(Br)ccc1-n1nnnc12` (centres undefined), the INHIBITION is -59.6%.

For `O=C(Nc1cccnc1)[C@H]1C[C@H]2OCC[C@H]2N(CC2CC2)C1`, the INHIBITION is -67.1%.

For `COc1ccc(CNC(C)Cn2cccn2)cc1F` (centres undefined), the INHIBITION was -60.6%.

On to `CCN(CC)C[C@H]1CN2CC[C@H]1C[C@@H]2CNC(=O)c1ccco1`, for which the INHIBITION is recorded as -97.7%.

For `CC(C)(C)CC(=O)N1C[C@@H]2C[C@@H]1CN2`, the INHIBITION is given as 30%.

For the compound `O=C(Cn1ccc2c(Cl)cccc21)N1CCC2(CC1)OCCO2`, the INHIBITION is -85.8%.

As for `Fc1cccc(C(NCc2ncc[nH]2)c2ccccn2)c1` (centres undefined), the INHIBITION is listed as 91.8%.

With `Cc1cccc(OC(C)C(=O)NCC2(N(C)C)CCCC2)c1` (centres undefined), the INHIBITION is listed as 81.4%.
